# Data reported in PubChem BioAssay (NCATS).
# Records with an inconclusive call do not appear. A call without a number means that no potency is given here. Calls of active or inactive are those of the source. Calls come from the whole dose curve; as a rule, active = well fitted cell-killing curve with a large enough effect; inconclusive = small, poorly fitted or top-dose-only effect, or effect the other way; inactive = no such curve, though single readings can be large or run the other way.
# Assay: Quantitative High-Throughput drug screen in 47 multiple myeloma cell lines against the NCATS MIPE library collection: PE2_PLB cell viability assay (AID 1919869); note: nearly all actives have a fitted effect of over 35% in size
# Conditions: PE2_PLB myeloma cells viability, ATP luminescence, 48 h; series mostly up to 45.8 µM
# Source text: PI: Beverly A. Mock Ph.D.
# Laboratory of Cancer Biology and Genetics,
# Center for Cancer Research, National Cancer Institute,
# National Institute of Health, Bethesda, Maryland
# Drug resistance and disease progression are common in multiple myeloma (MM) patients, underscoring the need for new therapeutic combinations. […] We hypothesized that effective combinations would reduce MYC expression and enhance p16 activity. […] These preclinical data identify potentially useful drug combinations for evaluation in drug-resistant MM and reveal potential mechanisms of combined drug sensitivity.
# Described herein is the primary MIPE qHTS used to cherrypick compounds. Validated compounds were then further tested for potential synergistic activiy.
# [1] Peat TJ, Gaikwad SM, Dubois W, Gyabaah-Kessie N, Zhang S, Gorjifard S, Phyo Z, Andres M, Hughitt VK, Simpson RM, Miller MA, Girvin AT, Taylor A, Williams D, D'Antonio N, Zhang Y, Rajagopalan A, Flietner E, Wilson K, Zhang X, Shinn P, Klumpp-Thomas C, McKnight C, Itkin Z, Chen L, Kazandijian D, Zhang J, Michalowski AM, Simmons JK, Keats J, Thomas CJ, Mock BA. Drug combinations identified by high-throughput screening promote cell cycle transition and upregulate Smad pathways in myeloma. Cancer Lett. 2023 Aug 1;568:216284. doi: 10.1016/j.canlet.2023.216284. Epub 2023 Jun 24. PMID: 37356470; PMCID: PMC10408729.
# SEQUENCE No. (e.g., 1, 2, 3, etc.); […] (e.g., Cells, Incubation, Reagent, etc.); VALUE and DESCRIPTION.
# 1; Cells; 5 uL; white, solid bottom 1536-well Greiner assay plate.
# 2; Compounds; 23 nL; Kalypsis pin tool (Wako USA) equipped with a 1536-well pin head to transfer to the assay plates.
# 3; Incubation; 48 hours; 37C incubation.
# 4; Reagent;5uL; CellTiter Glo (Promega).
# 5; Detector; 425V; Luminescence; Viewlux PerkinElmer.
# NOTES (numbers refer to Sequence numbers above)
# 1. The cell-based screening methods employed in this study were like those previously published. Briefly, the corresponding myeloma cell lines were screened in 1,536-well plates with 500 cells, 5-uL per well for inhibition of cell viability (assessed by measuring ATP levels with CellTiterGlo).
# 2. NCATS MIPE 4.0 library of approved and investigational drugs were added using the Kalypsis pin tool. Wells treated with DMSO only for 100% viability and media only for 0% viability were used as controls.
# 3. The assay plates were covered and incubated for 48 hours in a 37C, 5% CO2 incubator with controlled humidity.
# 4. After 48 hours, CellTilter-GloTM luminescent substrate mix (Promega) reagent was added to the assay plate and plates we incubated for 5 min at room temperature.
# 5. Signal was measured as median relative luminescence units on a ViewLux (PerkinElmer) multiplate reader.
# [1] Heske CM, Davis MI, Baumgart JT, Wilson K, Gormally MV, Chen L, Zhang X, Ceribelli M, Duveau DY, Guha R, Ferrer M, Arnaldez FI, Ji J, Tran HL, Zhang Y, Mendoza A, Helman LJ, Thomas CJ. Matrix Screen Identifies Synergistic Combination of PARP Inhibitors and Nicotinamide Phosphoribosyltransferase (NAMPT) Inhibitors in Ewing Sarcoma. Clin Cancer Res. 2017 Dec 1;23(23):7301-7311. doi: 10.1158/1078-0432.CCR-17-1121. Epub 2017 Sep 12. PMID: 28899971; PMCID: PMC6636827.
# Potency is the fitted concentration of half-maximal effect.
row,SMILES,Potency
1,O=S(=O)(F)Cc1ccccc1,0.105 µM (active)
2,O=c1[nH]c2ccccc2n1C1CCN(Cc2ccc(-c3[nH]c4cc5ncnc5cc4nc3-c3ccccc3)cc2)CC1,2.35 µM (active)
3,COC1=CC(C)=C[C@@H](C)[C@@H](O)[C@@H](C)CC(C)=CC=C[C@H](OC)[C@H]([C@@H](C)[C@@H](O)[C@H](C)[C@@]2(O)C[C@@H](O)[C@H](C)[C@@H](C(C)C)O2)OC1=O,0.0118 µM (active)
4,CCN1CCN(C(=O)Cc2ccc(Nc3ncc(F)c(Nc4ccc(C(=O)Nc5ccccc5Cl)cc4)n3)cc2)CC1,7.43 µM (active)
5,CCOC(=O)Nc1ccc(NCc2ccc(F)cc2)cc1N,inactive
6,Cc1c(C(=O)c2cccc3ccccc23)c2cccc3c2n1[C@H](CN1CCOCC1)CO3,23.5 µM (active)
7,C[C@@H]1CC[C@@]2(OC1)O[C@H]1C[C@H]3[C@@H]4CC=C5C[C@@H](O[C@@H]6O[C@H](CO)[C@@H](O[C@@H]7O[C@@H](C)[C@H](O)[C@@H](O)[C@@H]7O)[C@H](O)[C@@H]6O[C@@H]6O[C@@H](C)[C@H](O)[C@@H](O)[C@@H]6O)CC[C@]5(C)[C@@H]4CC[C@]3(C)[C@@H]1[C@H]2C,4.69 µM (active)
8,CC(C)[C@]12O[C@@H]1[C@@H]1O[C@]13[C@]1(O[C@H]1C[C@@H]1C4=C(CC[C@@]13C)C(=O)OC4)[C@H]2O,inactive
9,CC(=CCCC1=CCC(C2=CC(=O)OC2O)OC1O)CCC1=C(C)CCCC1(C)C (stereo not given),inactive
10,CN[C@@H]1Cc2cccc3[nH]c(=O)n(c23)C1,inactive
11,COc1cccc2c1[C@]13CCN(CC4CC4)[C@H](C2)[C@]1(OC)CCC(=O)C3,inactive
12,CC(=O)OCC1=C(C(=O)O)N2C(=O)[C@@H](N)[C@@H]2SC1,inactive
13,COC(=O)[C@@H](N)CCCN=C(N)N[N+](=O)[O-],inactive
14,O=C(O)CNC(=O)c1c(O)c2ccccc2n(Cc2ccccc2)c1=O,inactive
15,C[C@]12CCC(=O)C(O)=C1CC[C@@H]1[C@H]3CCC(=O)[C@@]3(C)CC[C@@H]12,inactive
16,Cc1ccccc1-n1c(Cn2cnc3c(N)ncnc32)nc2cccc(C)c2c1=O,0.296 µM (active)
17,CCOC(=O)c1c(C(C#N)=CN)c2ccc(Cl)c(Cl)c2n1C,inactive
18,C1=C2CCCN[C@H]2[C@@H]2C[C@H]1[C@@H]1CCCCN1C2,inactive
19,O=C(Oc1ccc([N+](=O)[O-])cc1)N1CCC(C(O)(c2ccc3c(c2)OCO3)c2ccc3c(c2)OCO3)CC1,16.6 µM (active)
20,C[C@@]12OC(=O)[C@]1([C@@H](O)[C@@H]1C=CCCC1)NC(=O)[C@H]2CCCl,0.0083 µM (active)

row,SMILES,Potency
1,C[C@]12CC[C@H]3[C@@H](CCC4=CC(=O)CC[C@@]43C)[C@H]1CC[C@H]2O,inactive
2,O=C1CCC[C@@H]2[C@H]3CCCN4CCC[C@@H](CN12)[C@@H]34,inactive
3,CC1=NN=C(c2ccc(N)cc2)c2cc3c(cc2C1)OCO3,inactive
4,COc1ccc2c(c[n+](C)c3c4cc5c(cc4ccc23)OCO5)c1OC,7.43 µM (active)
5,C[C@@H]1[C@H](O)[C@@H](C)C=CC=CCCC=CC=CC=CC=C[C@H](O[C@H]2O[C@@H](C)[C@H](O)[C@@H](N)[C@@H]2O)CC2O[C@](O)(C[C@@H](O)[C@H](O)CC[C@@H](O)C[C@@H](O)C[C@@H](O)CC(=O)O[C@H]1C)C[C@H](O)[C@H]2C(=O)O,inactive
6,Cc1c(C(=O)Nc2cccc(C(F)(F)F)c2)cc(-c2ccccc2)n1CCCN1CCOCC1,14.8 µM (active)
7,CC[C@H]1C=CC=CC[C@@H](C)[C@H](O)[C@@](C)(O)C(=O)[C@@H](C)[C@H](O)[C@@H](C)C(=O)[C@@H](C)[C@H](O)[C@@H](C)C=CC(=O)O[C@@H]2[C@@H](C)[C@H](CC1)O[C@]1(CC[C@H](C)[C@H](C[C@@H](C)O)O1)[C@H]2C,9.35 µM (active)
8,CC(C)(O)C(=O)Nc1ccc([N+](=O)[O-])c(C(F)(F)F)c1,9.35 µM (active)
9,C[C@](O)(COc1ccc(C#N)cc1)C(=O)Nc1ccc(C#N)c(C(F)(F)F)c1,18.7 µM (active)
10,C#CC1(O)CCC2C3CCC4=CC(=O)CCC4(C)C3CCC21C (stereo not given),inactive
11,COCC1(CO)C(=O)C2CCN1CC2 (stereo not given),2.96 µM (active)
12,Oc1ccc2c3c1O[C@H]1c4[nH]c5c(c4C[C@@]4(O)[C@@H](C2)N(CC2CC2)CC[C@]314)C[C@@]1(O)[C@H]2Cc3ccc(O)c4c3[C@@]1(CCN2CC1CC1)[C@H]5O4,inactive
13,CC(=Cc1csc(C)n1)[C@@H]1C[C@H]2O[C@]2(C)CCC[C@H](C)[C@@H](O)[C@@H](C)C(=O)C(C)(C)[C@@H](O)CC(=O)O1,inactive
14,CC1=C(O)C(=O)C=C2C1=CC=C1[C@@]2(C)CC[C@@]2(C)[C@@H]3C[C@](C)(C(=O)O)CC[C@]3(C)CC[C@]12C,0.743 µM (active)
15,CC(=Cc1csc(C)n1)[C@@H]1C[C@H]2O[C@@H]2CCC[C@H](C)[C@@H](O)[C@@H](C)C(=O)C(C)(C)[C@@H](O)CC(=O)O1,inactive
16,C[C@@H]1CC[C@H]2[C@@H](C)C(=O)O[C@@H]3O[C@@]4(C)CC[C@H]1[C@]32OO4,0.743 µM (active)
17,CO[C@H]1CCC(O[C@H]2C[C@H]([C@]3(C)CC[C@]4(C[C@H](O)[C@@H](C)[C@@H]([C@@H](C)C=C(C)C(=O)[C@H](C)C[C@H](C)C(=O)O)O4)O3)O[C@]3(O[C@@H]([C@H]4O[C@@](O)(CO)[C@H](C)C[C@H]4C)C[C@H]3C)[C@H]2C)O[C@H]1C (stereo not given in full),1.18 µM (active)
18,CCN(CC)C(=O)c1ccc(C2=CC3(CCNCC3)Oc3cccc(O)c32)cc1,inactive
19,Cc1nc(-c2ccc(-c3ccc(C(=O)N4CCc5cc6c(cc54)C4(CCN(C)CC4)CO6)cc3)c(C)c2)no1,inactive
20,C=C[C@@H]1CN2CCC1C[C@H]2[C@H](O)c1ccnc2ccccc12 (stereo not given in full),20.9 µM (active)
